This passage reports Potency results from PubChem BioAssay AID1347156 (National Center for Advancing Translational Sciences (NCATS), 2019).

SMILES strings stand for the structures. Results filed as inconclusive are left out. A call without a number means that no potency is given here. Active and inactive are the calls of the source. Calls come from the whole dose curve; as a rule, active = well fitted cell-killing curve with a large enough effect; inconclusive = small, poorly fitted or top-dose-only effect; inactive = flat fitted curve, though single readings scatter.
Potency is the fitted concentration of half-maximal effect.

This experiment can be described thus: DAPI mCherry counterscreen qHTS for Zika virus inhibitors. Note: nearly all actives have a fitted effect of over 55% in size. Conditions: Vero cells, DAPI nuclear count cytotoxicity, imaging 48-72 h, infected with Zika reporter virus, MOI 1; series mostly up to 32.6 µM. An outline of the steps: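 Imaging read-out after fixation and Hoechst nuclear staining: percent infection from mCherry-positive cells (above 3 SD of negative controls) and nuclear counts. Setup: Vero cells pre-plated overnight, compound added, infected with ZIKV-mCherry (MOI 1), 48-72 hrs, 37 degrees C.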
Background: The purpose of a counterscreen is to sort out artefacts and off-target activity.
Turning to `C/C(=C\c1ccc(C(=O)O)cc1)c1ccc2c(c1)C(C)(C)CCC2(C)C`, the Potency was 20 µM (active).

On to `O=C(O)Cc1cccc(OCCCN(Cc2cccc(C(F)(F)F)c2Cl)CC(c2ccccc2)c2ccccc2)c1`, for which the Potency is 15.8 µM (active). Then `Cc1cc(-c2ccc(N=Nc3c(S(=O)(=O)O)cc4cc(S(=O)(=O)O)cc(N)c4c3O)c(C)c2)ccc1N=Nc1c(S(=O)(=O)O)cc2cc(S(=O)(=O)O)cc(N)c2c1O`, with “inactive”. Then `O=C(O)c1cc(-n2c(/C=C\c3ccc(F)cc3)nc3ccccc3c2=O)ccc1Cl`, with “inactive”; and `O=C(O)c1cnn(-c2nc3cc(OC(F)(F)F)c(Cl)cc3[nH]2)c1`, with “inactive”; and `CCCCCCOc1cc2c(cc1N(C)c1ncc(C(=O)O)cn1)C(C)(C)CCC2(C)C`, with 22.4 µM (active). On to `Cc1cc(OCCCc2c(C(=O)O)n(Cc3cccnc3)c3c(-c4c(COc5ccc(N6CCN([S+](C)(=O)[O-])CC6)cc5)nn(C)c4C)cccc23)cc(C)c1Cl`, for which the Potency was 14.1 µM (active). Then `O=C(O)c1ccccc1-c1c2cc(I)c(=O)c(I)c-2oc2c(I)c(O)c(I)cc12`, with “inactive”; and `COc1cc(C2Nc3ccccc3-c3nnc(SCc4ccc(Cl)cc4)nc3O2)ccc1OCC(=O)O` (centres undefined), with “inactive”. Then `CC(C)=CCOc1ccc(/C=C/C(=O)c2ccc(OCC=C(C)C)cc2OCC(=O)O)cc1`, with 25.1 µM (active); and `O=S(=O)(O)c1ccc2c(N=Nc3ccc(S(=O)(=O)O)c4ccccc34)c(O)c(S(=O)(=O)O)cc2c1`, with “inactive”. Take `COc1ccc(NS(=O)(=O)c2ccc3c(c2)[C@H]2C=CC[C@H]2[C@@H](c2ccc(C(=O)O)cc2)N3)cc1`: the Potency entry was “inactive”. Then `COc1c2occc2cc2ccc(=O)oc12`, with “inactive”. `O=C(O)C(Cc1cc(I)c(O)c(I)c1)c1ccccc1` (centres undefined): the Potency was 4.47 µM (active).

Turning to `CCOc1ccc(-c2ccc(Cn3c(CC(C)(C)C(=O)O)c(SC(C)(C)C)c4cc(OCc5ccc(C)cn5)ccc43)cc2)cn1`, the Potency is 17.8 µM (active).

For `CC1(C)CCC(C)(C)c2cc3c(cc21)Sc1ccccc1N=C3c1ccc(C(=O)O)cc1`, the Potency was 8.91 µM (active). Then `CCN(Cc1cccc(S(=O)(=O)O)c1)c1ccc(C(=C2C=CC(=[N+](CC)Cc3cccc(S(=O)(=O)O)c3)C=C2)c2ccc(O)cc2S(=O)(=O)O)cc1`, with “inactive”; and `O=C(OCc1cc(=O)n2nc(C3CC3)sc2n1)c1ccc(NC(=O)c2ccccc2Cl)cc1`, with “inactive”. Then `CCN(Cc1cccc(S(=O)(=O)O)c1)c1ccc(C(=C2C=CC(=[N+](CC)Cc3cccc(S(=O)(=O)O)c3)C=C2)c2ccccc2S(=O)(=O)[O-])cc1`, with “inactive”; and `Nc1ncnc2c([C@@H]3N[C@H](CO)[C@@H](O)[C@H]3O)c[nH]c12`, with “inactive”; and `COc1cccc(C(=O)Nc2ccc(C(=O)OCc3cc(=O)n4nc(C5CC5)sc4n3)cc2)c1`, with 5.62 µM (active).

With `COc1ccc2c(c1)Oc1nc(-c3ccc(C)s3)nc(SCC(=O)Nc3cccc(C(=O)O)c3)c1C2`, the Potency result was “inactive”. Then `CC(C)C1=CCC(C)(O)C(OC2OC(CO)C(O)C(O)C2O)C1` (centres undefined), with “inactive”; and `Cc1cc(C)cc(C(=O)N(C)[C@H](Cc2ccc(-c3ccccc3)cc2)C(=O)N[C@@H](Cc2c[nH]c3ccccc23)C(=O)O)c1`, with 8.91 µM (active); and `Cc1cc(N2CCOCC2)cc2[nH]c(-c3c(NC[C@@H](O)c4cccc(Cl)c4)cc[nH]c3=O)nc12`, with 12.6 µM (active).

For `O=c1c(O)c(-c2ccc(O)c(O)c2)oc2cc(O)cc(O)c12`, the Potency result was “inactive”.

For `O=C(Nc1ccccc1)c1ccc2c(O)c(S(=O)(=O)c3ccc(Cl)cc3)c(=O)[nH]c2c1`, the Potency entry was “inactive”. Regarding `CCOc1ccc(-c2cc(NC(=O)c3c(F)cccc3F)c(C(=O)O)s2)cc1`, the Potency was 5.01 µM (active). With `O=C(Nc1cccc(C(=O)Nc2ccc(S(=O)(=O)O)c3cc(S(=O)(=O)O)cc(S(=O)(=O)O)c23)c1)Nc1cccc(C(=O)Nc2ccc(S(=O)(=O)O)c3cc(S(=O)(=O)O)cc(S(=O)(=O)O)c23)c1` the entry was “inactive”; with `O=c1c(O)c(Br)ccc2c(Br)c(O)c(O)c(O)c12`, “inactive”.

Consider `O=C(COc1ccccc1C(=O)OCC(=O)Nc1cccc2ccccc12)Nc1ccc(Br)cc1`, for which the Potency entry was “inactive”. Then `O=C(Nc1ccc(C(=O)OCc2cc(=O)n3c4c(sc3n2)CCCC4)cc1)c1ccc(F)cc1`, with “inactive”; and `O=C(Nc1cccc2c(=O)cc(-c3nn[nH]n3)oc12)c1ccc(OCCCCc2ccccc2)cc1`, with 35.5 µM (active). With `O=S(=O)(O)c1cc(O)c2c(N=Nc3ccc(Nc4ccccc4)c4c(S(=O)(=O)O)cccc34)cc(S(=O)(=O)O)cc2c1` the entry was “inactive”.
